± gives the standard deviation.

What all share (conditions): modulator concentration 10 µM
The subject of assay [1] is RAW-Dual (murine macrophage reporter line). Briefly: NF-kB reporter (SEAP) activity fold change vs agonist alone; higher = enhanced NF-kB activity. An outline of the steps: (§1)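 RAW-Dual murine macrophage reporter cells were seeded at 50 000 per well in 384-well plates and pre-incubated 1 hour at 37 °C with compound pin-transferred to 10 μM final. After 1 hour, a PRR agonist was added and cells incubated overnight. Supernatant NF-κB (SEAP, QUANTI-Blue, 620 nm absorbance) and IRF (Lucia luciferase, QUANTI-Luc, luminescence) signals were divided by the mean agonist-only control on the same plate to give fold change. Two replicate plates were averaged, with errors by propagation.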

Assay [2] shares this test system. Put plainly: IRF reporter (Lucia luciferase) activity fold change vs agonist alone; higher = enhanced IRF activity. A digest of the protocol:
as §1

Assay [3] has the same test system. Put plainly: viability score (confluency relative to resting cells, overnight) (fraction); higher = more viable, active = viable (0.7 or more). An outline of the steps:
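Two confluency masks, generated with IncuCyte software over all imaged wells, were applied to IncuCyte images of RAW-Dual macrophages. The cells, in 384-well plates, had been exposed overnight to 10 μM final compound. The viability score is confluency as a fraction of resting cells, and a compound met the cutoff only with both masks above 70% of resting cells.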

Where [4] appears, read: agonist: CpG ODN 1826 0.5 ug/mL.

Consider `O=C(NCC1(O)Cc2ccccc2C1)c1cccc(Br)c1`, for which the NF-kB reporter is 1.09 ± 0.055 in assay [1] (setting [4]), 1.02 ± 0.093 in assay [1] (agonist: LPS 0.1 ug/mL) and 1.03 ± 0.15 in assay [1] (agonist: MPLA […]). The IRF reporter came to 1.05 ± 0.069 in assay [2] (agonist: 3'3'-cGAMP 10 ug/mL), 1.2 ± 0.11 in assay [2] (agonist: LPS 0.1 ug/mL) and 1.32 ± 0.1 in assay [2] (agonist: MPLA […]). For the same compound, the viability score in assay [3] was 0.677 (inactive).
As to `O=c1[nH]c(=O)n(C2CC(O)C(CO)O2)cc1F` (stereo not drawn), the NF-kB reporter in assay [1] (setting [4]) was determined as 1.67 ± 0.13; in assay [1] (agonist: LPS 0.1 ug/mL), 0.714 ± 0.057; in assay [1] (agonist: MPLA […]) it was 0.978 ± 0.1. The IRF reporter came to 0.321 ± 0.025 in assay [2] (agonist: 3'3'-cGAMP 10 ug/mL), 0.684 ± 0.14 in assay [2] (agonist: LPS 0.1 ug/mL) and 0.545 ± 0.12 in assay [2] (agonist: MPLA […]). For the same compound, in assay [3], the viability score was 1.04 (active).
`CCCOc1cccc(C=C2N=C(c3ccc(Cl)c([N+](=O)[O-])c3)OC2=O)c1`: the NF-kB reporter in assay [1] (setting [4]) came out at 0.993 ± 0.094; in assay [1] (agonist: LPS 0.1 ug/mL), 1.07 ± 0.072; in assay [1] (agonist: MPLA […]), 0.912 ± 0.055. Moreover, the figures for the IRF reporter in assay [2] (agonist: 3'3'-cGAMP 10 ug/mL), in assay [2] (agonist: LPS 0.1 ug/mL) and in assay [2] (agonist: MPLA […]) were 1.02 ± 0.041, 1.55 ± 0.17 and 1.04 ± 0.15, respectively. Besides, the viability score in assay [3] was 1.01 (active).
In the case of `Cc1nnc(NC(=O)c2ccccc2C(=O)O)s1`, the results for the NF-kB reporter in assay [1] (setting [4]), in assay [1] (agonist: LPS 0.1 ug/mL) and in assay [1] (agonist: MPLA […]) were 0.982 ± 0.13, 0.969 ± 0.063 and 0.983 ± 0.051, respectively. For the same compound, the IRF reporter in assay [2] (agonist: 3'3'-cGAMP 10 ug/mL) was 1.11 ± 0.28; in assay [2] (agonist: LPS 0.1 ug/mL), 1.01 ± 0.055; in assay [2] (agonist: MPLA […]) it was 1.04 ± 0.085. In assay [3], the viability score was 0.998 (active).
On to `CC(=O)Oc1ccccc1C(=O)O`, for which the figures for the NF-kB reporter in assay [1] (setting [4]), in assay [1] (agonist: LPS 0.1 ug/mL) and in assay [1] (agonist: MPLA […]) were 1.01 ± 0.085, 1.05 ± 0.079 and 0.959 ± 0.048, respectively. Moreover, the IRF reporter in assay [2] (agonist: 3'3'-cGAMP 10 ug/mL) stood at 1.02 ± 0.068; in assay [2] (agonist: LPS 0.1 ug/mL) it was 0.964 ± 0.044; in assay [2] (agonist: MPLA […]) it was 0.884 ± 0.11. Moreover, the viability score in assay [3] was 0.998 (active).
For the compound `Nc1ccn([C@@H]2O[C@H](CO)[C@@H](O)[C@@H]2O)c(=O)n1`, the NF-kB reporter was found to be 1.36 ± 0.27 in assay [1] (setting [4]), 1.38 ± 0.13 in assay [1] (agonist: LPS 0.1 ug/mL) and 1.38 ± 0.19 in assay [1] (agonist: MPLA […]). The IRF reporter in assay [2] (agonist: 3'3'-cGAMP 10 ug/mL) is 0.687 ± 0.025; in assay [2] (agonist: LPS 0.1 ug/mL), 1.08 ± 0.16; in assay [2] (agonist: MPLA […]), 1.14 ± 0.12. In assay [3], the viability score is 0.35 (inactive).
With `N[C@@H](CSCCCO)C(=O)O`, the NF-kB reporter in assay [1] (setting [4]) was determined as 0.987 ± 0.073; in assay [1] (agonist: LPS 0.1 ug/mL) it was 1.01 ± 0.051; in assay [1] (agonist: MPLA […]), 0.937 ± 0.033. The figures for the IRF reporter in assay [2] (agonist: 3'3'-cGAMP 10 ug/mL), in assay [2] (agonist: LPS 0.1 ug/mL) and in assay [2] (agonist: MPLA […]) were 0.922 ± 0.077, 0.995 ± 0.047 and 0.971 ± 0.089, respectively. Also, the viability score in assay [3] was 1 (active).
As to `CC(NC(=O)C(=O)NN=Cc1ccc(Cl)cc1Cl)c1ccccc1` (stereo not drawn), the NF-kB reporter in assay [1] (setting [4]) came out at 0.967 ± 0.095; in assay [1] (agonist: LPS 0.1 ug/mL) it was 1.16 ± 0.077; in assay [1] (agonist: MPLA […]), 0.953 ± 0.084. Moreover, the IRF reporter is 1.22 ± 0.051 in assay [2] (agonist: 3'3'-cGAMP 10 ug/mL), 1.39 ± 0.16 in assay [2] (agonist: LPS 0.1 ug/mL) and 1.14 ± 0.11 in assay [2] (agonist: MPLA […]). Also, the viability score in assay [3] was 0.991 (active).
Turning to `Cn1ccc(C(=O)Nc2nc(C(C)(C)C)cs2)n1`, the NF-kB reporter in assay [1] (setting [4]) was found to be 0.805 ± 0.063; in assay [1] (agonist: LPS 0.1 ug/mL), 1 ± 0.082; in assay [1] (agonist: MPLA […]), 1.19 ± 0.083. For the same compound, the IRF reporter amounted to 0.993 ± 0.055 in assay [2] (agonist: 3'3'-cGAMP 10 ug/mL), 1.31 ± 0.18 in assay [2] (agonist: LPS 0.1 ug/mL) and 1.57 ± 0.44 in assay [2] (agonist: MPLA […]). Also, the viability score in assay [3] was 0.675 (inactive).
For `COC(=O)[C@H](c1ccccc1Cl)N1CCc2sccc2C1.O=S(=O)(O)O`, the NF-kB reporter in assay [1] (setting [4]) was determined as 0.811 ± 0.21; in assay [1] (agonist: LPS 0.1 ug/mL), 0.993 ± 0.28; in assay [1] (agonist: MPLA […]) it was 1.06 ± 0.12. Moreover, the IRF reporter turned out to be 1.11 ± 0.081 in assay [2] (agonist: 3'3'-cGAMP 10 ug/mL), 1.02 ± 0.29 in assay [2] (agonist: LPS 0.1 ug/mL) and 0.955 ± 0.22 in assay [2] (agonist: MPLA […]). Also, the viability score in assay [3] was 0.954 (active).
Consider `Cc1ccc(-c2cc(C(F)(F)F)n3nc(C(=O)NCCCN4CCOCC4)cc3n2)cc1`, for which the results for the NF-kB reporter in assay [1] (setting [4]), in assay [1] (agonist: LPS 0.1 ug/mL) and in assay [1] (agonist: MPLA […]) were 0.995 ± 0.083, 1.06 ± 0.098 and 0.983 ± 0.082, respectively. Moreover, the IRF reporter in assay [2] (agonist: 3'3'-cGAMP 10 ug/mL) came out at 0.968 ± 0.024; in assay [2] (agonist: LPS 0.1 ug/mL), 1.31 ± 0.22; in assay [2] (agonist: MPLA […]) it was 1.13 ± 0.22. The viability score in assay [3] was 1.01 (active).
Turning to `Ic1ccc(N=Cc2ccc(C=Nc3ccc(I)cc3)cc2)cc1`, the NF-kB reporter in assay [1] (setting [4]) is 1.03 ± 0.081; in assay [1] (agonist: LPS 0.1 ug/mL) it was 0.868 ± 0.083; in assay [1] (agonist: MPLA […]), 0.997 ± 0.097. The IRF reporter in assay [2] (agonist: 3'3'-cGAMP 10 ug/mL) was 0.954 ± 0.038; in assay [2] (agonist: LPS 0.1 ug/mL), 1.24 ± 0.19; in assay [2] (agonist: MPLA […]), 1.44 ± 0.23. Besides, the viability score in assay [3] is 1.02 (active).
For the compound `O=C1Cc2cc(NC(=O)c3ccc(OC(F)(F)F)cc3)ccc2N1`, the NF-kB reporter was determined as 1.19 ± 0.083 in assay [1] (setting [4]), 0.929 ± 0.076 in assay [1] (agonist: LPS 0.1 ug/mL) and 0.998 ± 0.068 in assay [1] (agonist: MPLA […]). Moreover, the values for the IRF reporter in assay [2] (agonist: 3'3'-cGAMP 10 ug/mL), in assay [2] (agonist: LPS 0.1 ug/mL) and in assay [2] (agonist: MPLA […]) were 0.643 ± 0.034, 0.959 ± 0.059 and 0.99 ± 0.13, respectively. In addition, in assay [3], the viability score is 1 (active).
In the case of `CN1CCN(c2nc3c(=O)[nH]cnc3n2C2OC(CO)C(O)C2O)CC1` (stereo not drawn), the NF-kB reporter in assay [1] (setting [4]) worked out at 0.979 ± 0.11; in assay [1] (agonist: LPS 0.1 ug/mL) it was 1.03 ± 0.071; in assay [1] (agonist: MPLA […]) it was 0.904 ± 0.084. For the same compound, the figures for the IRF reporter in assay [2] (agonist: 3'3'-cGAMP 10 ug/mL), in assay [2] (agonist: LPS 0.1 ug/mL) and in assay [2] (agonist: MPLA […]) were 1.01 ± 0.089, 1.22 ± 0.082 and 1.08 ± 0.25, respectively. Moreover, in assay [3], the viability score is 1.01 (active).

For the origin of these results see the supplement of paper PMC10646978.
